Experimental findings from PubChem BioAssay are described below.

Assay [1] in a line: anti-His antibody binders, primary screen, artefact control for SMM control protein annotation, biochemical, small-molecule microarray, 635 nm fluorescence (AID 1128).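 Also: score merges feature fluorescence with signal-to-noise for each printed compound spot.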 Conditions: anti-His Alexa647 antibody binding, higher = more signal.
The test system of assay [2] is Human papillomavirus type 1a E7 protein (residues 1-88). Kind of assay: HPV1a E7 small-molecule binders, primary screen, biochemical, small-molecule microarray, residues 1-88, 635 nm (AID 1129). Conditions: small-molecule microarray binding, fluorescence 635 nm; higher = more signal.
Assay [3] deals with Focal adhesion kinase 1 (Homo sapiens) (UniProt Q05397). Kind of assay: small-molecule microarray binders of FAK, primary screen, biochemical, 635/667 nm fluorescence, BSA, DTT (AID 1130).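 Also: composite of spot emission at 667 nm and signal to noise over triplicate slides.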 Conditions: PTK2 binding, 635 nm fluorescence, higher = more signal.
In assay [4] the test system is Fibrinogen (Alexa647-labelled). As to the kind of experiment: fibrinogen binders on compound microarrays, profiling panel, artefact control for SMM control-protein annotation, biochemical, small-molecule microarray, 635/667 nm fluorescence (AID 1131).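 Also: z-score merges 667 nm fluorescence with per-spot signal-to-noise over triplicate slides.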 Conditions: fibrinogen-A647 binding fluorescence, higher = more signal.
In assay [5] the target is Follistatin (Homo sapiens) (UniProt P19883). As to the kind of experiment: follistatin binders on small-molecule microarrays, primary screen, biochemical, small-molecule microarray, 635/667 nm fluorescence (AID 1132). Conditions: FST binding, 635 nm fluorescence, higher = more signal.
The target of assay [6] is Fibroblast growth factor 2 (Homo sapiens) (UniProt P09038). As to the kind of experiment: FGF2 binders on small-molecule microarrays, primary screen, biochemical, small-molecule microarray, 635/667 nm fluorescence (AID 1133). Conditions: small-molecule microarray binding, FGF2, fluorescence 635/667; higher = more signal.
The nature of assay [7]: mitochondrial membrane potential change in A549 cells, profiling panel, cell-based, JC-1 fluorescence, basal, 24 h, 100 nL (AID 1138).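 Also: A549 lung adenocarcinoma cells under basal conditions with no added stimulus; test concentration not given here.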 Conditions: higher = more signal.
The test system of assay [8] is Lefty1. Kind of assay: Lefty1 binders on small-molecule microarrays, primary screen, biochemical, small-molecule microarray, 635/667 nm fluorescence (AID 1139). Conditions: small-molecule microarray binding, fluorescence 635/667; higher = more signal.
In assay [9] the test system is wheat germ agglutinin (Triticum aestivum), Alexa647-labelled. As to the kind of experiment: wheat germ agglutinin binders on compound microarrays, profiling panel, artefact control for SMM control-protein annotation, biochemical, small-molecule microarray, 635/667 nm fluorescence (AID 1140).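 Also: score merges 667 nm feature emission with signal to noise over triplicate slides.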 Conditions: WGA-A647 binding, 635 nm fluorescence, higher = more signal.
The target of assay [10] is Luciferin 4-monooxygenase (Photinus pyralis) (UniProt P08659). Kind of assay: firefly luciferase enzyme inhibitors, primary screen, biochemical, luminescence, purified enzyme, 2006 set (AID 1141).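 Also: cell-free assay with purified firefly luciferase at 100 ng per well in PBS; test concentration not given here.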 Conditions: SteadyGlo luminescence, 30 min, higher = more signal, called active from +8 up or from −8 down.
Assay [11] deals with Wnt5a (protein binding on small-molecule microarray). As to the kind of experiment: Wnt5a binders on small-molecule microarray, primary screen, biophysical, 635/667 nm fluorescence (AID 1142).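 Also: fluorescence read at 667 nm with signal to noise per printed feature.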 Conditions: 635 nm fluorescence, higher = more signal.
The nature of assay [12]: cell viability in Huh7 cells, primary screen, cytotoxicity control for HCV replication inhibitor project, CellTiter-Glo luminescence, basal, 48 h (AID 1143).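 Also: Huh7 hepatoma cells carrying a hepatitis C replication reporter with no stimulus; test concentration not given here.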 Conditions: Huh7 HCV replicon, higher = more signal, called active from +8 up or from −8 down. In general terms: ATP-based viability assays read luminescence as a measure of living cells.
A short description of assay [13]: P. aeruginosa biofilm formation inhibitors, primary screen, PAO1 strain, BacTiter-Glo luminescence, LB-PBS (AID 1144). Conditions: 12 h, higher = more signal.
The nature of assay [14]: CREB reporter modulators without forskolin, primary screen, cell-based, PC12, CRE-LacZ reporter, unstimulated (AID 1145). Conditions: no forskolin, luminescence, 4.5 h, higher = more signal, called active from +8 up or from −8 down.
Assay [15] is described as follows: CREB reporter modulators under forskolin, primary screen, cell-based, PC12, CRE-LacZ reporter, forskolin-stimulated (AID 1146).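 Also: PC12 cells with 6xCRE LacZ reporter stimulated by forskolin 10 µM; beta-galactosidase reporter signal reflecting CREB driven transcription.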 Conditions: luminescence, 4.5 h, higher = more signal, called active from +8 up or from −8 down.
Assay [16] has as its target Streptavidin (Streptomyces avidinii) (UniProt P22629). As to the kind of experiment: streptavidin binders on small-molecule microarray, primary screen, artefact control for SMM compound annotation, biophysical, 635/667 nm fluorescence (AID 1147).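 Also: signal reflects streptavidin binding to arrayed compounds as a control protein.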 Conditions: streptavidin binding, higher = more signal.
Assay [17] in a line: small-molecule binders of probe aInhba, primary screen, biochemical, small-molecule microarray, 635/667 nm fluorescence (AID 1148).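 Also: score merges 667nm spot fluorescence with signal-to-noise for antibody binding to printed compounds.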 Conditions: higher = more signal.
Assay [18] concerns the target Torsin-1A (Homo sapiens) (UniProt O14656). Kind of assay: torsin A binders from cell lysate, primary screen, small-molecule microarray, wild-type, 635/667 nm (AID 1149). Conditions: COS7 hTOR1A-WT lysate, 635 nm fluorescence, higher = more signal.
Assay [19] has the same target. As to the kind of experiment: small-molecule binders of mutant TOR1A in lysate, primary screen, cell lysate, small-molecule microarray, COS7 lysate, 635/667 nm fluorescence (AID 1150).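 Also: score pools 667 nm emission and signal to noise measuring lysate protein binding.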 Conditions: COS7 hTOR1A mutant lysate, 635 nm fluorescence, higher = more signal.
Assay [20] concerns Sonic hedgehog protein (Shh). As to the kind of experiment: small-molecule binders of Shh protein, primary screen, biochemical, small-molecule microarray, 635/667 nm fluorescence (AID 1151).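 Also: Shh protein binding to compounds spotted on small-molecule microarray slides; score combines spot fluorescence intensity with signal-to-noise across triplicate slides.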 Conditions: small-molecule microarray binding, 635 nm fluorescence; higher = more signal.

The source made the active and inactive calls. Unless noted, no rule for the calls is given here.

Streptavidin (Streptomyces avidinii), sequence (P22629 whole entry, looked up): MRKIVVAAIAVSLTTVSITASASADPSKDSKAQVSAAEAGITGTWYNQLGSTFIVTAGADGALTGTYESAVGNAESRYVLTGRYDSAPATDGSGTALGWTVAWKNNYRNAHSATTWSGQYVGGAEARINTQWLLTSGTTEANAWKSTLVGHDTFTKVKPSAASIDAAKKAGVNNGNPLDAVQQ
Fibroblast growth factor 2 (Homo sapiens), sequence (P09038 whole entry, looked up): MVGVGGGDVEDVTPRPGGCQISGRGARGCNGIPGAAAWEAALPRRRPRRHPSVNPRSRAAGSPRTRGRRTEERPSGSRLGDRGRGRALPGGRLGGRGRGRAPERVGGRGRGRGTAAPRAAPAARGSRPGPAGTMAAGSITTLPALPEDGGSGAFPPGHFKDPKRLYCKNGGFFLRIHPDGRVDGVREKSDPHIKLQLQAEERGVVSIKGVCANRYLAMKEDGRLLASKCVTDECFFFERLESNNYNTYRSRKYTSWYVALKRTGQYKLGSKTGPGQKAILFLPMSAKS
Follistatin (Homo sapiens), sequence (P19883 whole entry, looked up): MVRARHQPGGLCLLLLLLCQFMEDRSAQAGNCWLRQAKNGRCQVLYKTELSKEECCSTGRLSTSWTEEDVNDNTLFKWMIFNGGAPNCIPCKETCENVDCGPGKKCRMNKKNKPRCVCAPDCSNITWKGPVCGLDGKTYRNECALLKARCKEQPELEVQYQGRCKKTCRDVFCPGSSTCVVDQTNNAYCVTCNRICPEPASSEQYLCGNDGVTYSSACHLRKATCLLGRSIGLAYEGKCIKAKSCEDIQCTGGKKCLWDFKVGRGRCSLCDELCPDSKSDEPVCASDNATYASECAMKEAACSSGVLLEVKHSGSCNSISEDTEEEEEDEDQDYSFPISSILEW
Luciferin 4-monooxygenase (Photinus pyralis), sequence (P08659 whole entry, looked up): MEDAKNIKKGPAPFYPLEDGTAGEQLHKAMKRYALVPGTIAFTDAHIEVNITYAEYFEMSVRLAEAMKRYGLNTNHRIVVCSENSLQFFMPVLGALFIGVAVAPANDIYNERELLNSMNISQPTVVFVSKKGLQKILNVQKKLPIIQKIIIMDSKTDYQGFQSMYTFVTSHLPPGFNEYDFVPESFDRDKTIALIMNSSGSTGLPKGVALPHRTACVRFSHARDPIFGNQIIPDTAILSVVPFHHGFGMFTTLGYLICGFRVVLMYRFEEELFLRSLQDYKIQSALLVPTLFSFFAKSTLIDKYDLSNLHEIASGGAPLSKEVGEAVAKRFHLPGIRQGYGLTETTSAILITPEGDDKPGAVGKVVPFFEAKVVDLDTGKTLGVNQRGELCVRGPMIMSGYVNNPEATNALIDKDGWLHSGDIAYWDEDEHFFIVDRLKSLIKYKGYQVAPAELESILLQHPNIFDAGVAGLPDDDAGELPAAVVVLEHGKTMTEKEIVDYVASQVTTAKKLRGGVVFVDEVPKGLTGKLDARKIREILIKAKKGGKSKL
Focal adhesion kinase 1 (Homo sapiens), sequence (Q05397 whole entry, looked up): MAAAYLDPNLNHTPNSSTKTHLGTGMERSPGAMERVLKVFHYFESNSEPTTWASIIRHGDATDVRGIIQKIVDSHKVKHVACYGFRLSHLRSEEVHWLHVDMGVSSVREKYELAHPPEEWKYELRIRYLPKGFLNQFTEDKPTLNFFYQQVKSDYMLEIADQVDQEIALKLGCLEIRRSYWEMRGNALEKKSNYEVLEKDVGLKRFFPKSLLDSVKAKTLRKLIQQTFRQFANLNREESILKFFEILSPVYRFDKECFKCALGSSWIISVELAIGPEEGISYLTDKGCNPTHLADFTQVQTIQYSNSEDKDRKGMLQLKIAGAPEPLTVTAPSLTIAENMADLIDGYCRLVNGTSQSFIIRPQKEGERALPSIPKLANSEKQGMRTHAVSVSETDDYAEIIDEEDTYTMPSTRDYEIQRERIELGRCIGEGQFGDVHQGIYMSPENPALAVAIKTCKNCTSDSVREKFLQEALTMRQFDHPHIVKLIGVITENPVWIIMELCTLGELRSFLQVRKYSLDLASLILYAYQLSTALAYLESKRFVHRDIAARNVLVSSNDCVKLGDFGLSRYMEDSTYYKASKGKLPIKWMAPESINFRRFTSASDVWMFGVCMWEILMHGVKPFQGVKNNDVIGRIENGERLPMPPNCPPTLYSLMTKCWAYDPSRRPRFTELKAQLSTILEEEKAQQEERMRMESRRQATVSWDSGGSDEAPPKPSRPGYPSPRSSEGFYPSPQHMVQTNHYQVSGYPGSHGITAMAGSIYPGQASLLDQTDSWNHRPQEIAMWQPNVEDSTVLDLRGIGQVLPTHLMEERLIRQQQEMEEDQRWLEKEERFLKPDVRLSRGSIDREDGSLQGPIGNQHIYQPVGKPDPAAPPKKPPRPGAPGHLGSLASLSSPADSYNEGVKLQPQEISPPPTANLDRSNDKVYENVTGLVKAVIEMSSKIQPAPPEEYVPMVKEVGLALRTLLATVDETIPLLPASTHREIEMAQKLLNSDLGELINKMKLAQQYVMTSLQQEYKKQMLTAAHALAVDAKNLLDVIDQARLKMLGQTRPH
Torsin-1A (Homo sapiens), sequence (O14656 whole entry, looked up): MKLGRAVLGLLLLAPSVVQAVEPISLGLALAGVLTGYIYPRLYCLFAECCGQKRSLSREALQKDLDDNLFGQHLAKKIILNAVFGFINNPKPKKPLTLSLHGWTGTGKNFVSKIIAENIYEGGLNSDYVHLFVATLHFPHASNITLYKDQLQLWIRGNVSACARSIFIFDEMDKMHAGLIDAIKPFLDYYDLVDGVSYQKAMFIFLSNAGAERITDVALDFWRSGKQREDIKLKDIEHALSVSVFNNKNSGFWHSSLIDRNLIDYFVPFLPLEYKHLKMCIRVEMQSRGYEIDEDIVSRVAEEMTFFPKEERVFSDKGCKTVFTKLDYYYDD

On to `CCOC(=O)C1=CC[C@@H](c2cccc(Br)c2)N(S(=O)(=O)c2ccc(C)cc2)[C@H]1c1ccc([N+](=O)[O-])cc1`, for which the composite z-score came out at 0.822 in assay [1]; 1.22 in [2]; 0.359 in assay [3]; 1.01 in [4]; 0.782 in assay [5]; 0.873 in assay [6]. The composite z-score in [8] came out at 0.726; in assay [9] it was 0.743; in assay [11], 0.559; in [16], 1.22; in assay [17] it was 0.157; in [18], 0.907. Further, the composite z-score was 0.469 in assay [19] and 0.778 in [20]. Moreover, the z-score in assay [7] is 1.99; in [10], 1.96 (inactive); in assay [12], -2.18 (inactive); in assay [13], -0.314 (inactive); in assay [14], -0.63 (inactive); in assay [15], 0.115 (inactive).

Consider `CN1C(=O)C2C=CC(C(O)c3ccc(F)cc3)N(N3CCCCC3)C2C1=O` (stereo not given), for which the composite z-score in assay [1] was 2.59; in assay [2], 0.978; in assay [3], 1.34; in assay [4] it was 0.167; in assay [5], 0.0756; in assay [6], -0.627. Besides, the composite z-score in assay [8] is -1.21; in assay [9], 1.38; in [11] it was 0.442; in assay [16], 0.428; in assay [17], 0.838; in assay [18], 0.759. The figures for the composite z-score in assay [19] and in [20] were 0.531 and -0.846, respectively. In addition, the z-score in [7] was -0.0964; in assay [10] it was 0.0216 (inactive); in assay [12], 1 (inactive); in assay [13] it was -0.273 (inactive); in assay [14], 1.01 (inactive); in [15] it was -0.523 (inactive).

As to `[N-]=[N+]=NCc1ccccc1C[C@]1(C(=O)NCCN2CCOCC2)COC(c2ccc(OCCCO)cc2)=N1`, the composite z-score worked out at 0.293 in [1]; 1.24 in assay [2]; 0.815 in [3]; 1.02 in [4]; 0.953 in [5]; 0.152 in [6]. Besides, the composite z-score in assay [8] came to 0.346; in assay [9], 0.783; in assay [11], 0.315; in [16] it was 0.837; in assay [17] it was 0.161; in assay [18], 0.969. For the same molecule, the figures for the composite z-score in assay [19] and in assay [20] were 0.645 and -0.204, respectively. Besides, the z-score in [7] is 1.88; in [10], -0.851 (inactive); in assay [12], -2.41 (inactive); in assay [13] it was -0.0639 (inactive); in [14] it was 2.64 (inactive); in assay [15] it was -0.664 (inactive).

With `COC(=O)[C@@]1(Cc2ccccc2N=[N+]=[N-])N=C(c2ccc(OCCCO)cc2)O[C@H]1c1ccccc1`, the composite z-score in [1] amounted to 2.23; in assay [2], 1.13; in assay [3], 0.771; in assay [4], 0.422; in [5], 0.465; in assay [6] it was 0.19. In addition, the composite z-score in assay [8] was 0.138; in [9], 0.0657; in assay [11], 0.748; in assay [16], 0.248; in assay [17], -0.0403; in assay [18] it was -0.89. The composite z-score is 0.305 in assay [19] and 0.175 in assay [20]. Besides, the z-score in [7] was -1.26; in assay [10], -2.7 (inactive); in assay [12], -5.42 (inactive); in assay [13] it was 0.313 (inactive); in assay [14], 1.29 (inactive); in assay [15] it was -0.688 (inactive).

On to `C=C(/C(=C/C[C@@H](OC(=O)c1ccncc1)c1cccc(OCCO)c1)c1cc(C(=O)OC)ccc1OC)C(C)C`, for which the composite z-score in [1] was 1.01; in [2], 1.13; in assay [3] it was -0.165; in assay [4], 0.366; in assay [5], 0.525; in [6], 1.43. Besides, the composite z-score in [8] was 0.879; in [9] it was 0.487; in assay [11], -0.0958; in assay [16], 0.179; in [17], -0.0695; in assay [18] it was 0.227. Besides, the figures for the composite z-score in [19] and in [20] were 0.868 and 1.64, respectively. Besides, the z-score in assay [7] was 4.89; in assay [10], -1.88 (inactive); in assay [12], -1.82 (inactive); in assay [13], -0.634 (inactive); in assay [14], 26.8 (active); in assay [15], -1.07 (inactive).
